In publication PMC5540273 (PLoS ONE, 2017):

How the values were obtained:
Conditions in all cases: concentration: 1 μM, replicates: in singlicate; n = 1
TESK1 = system: TESK1
TGFBR1 = system: TGFBR1
TGFBR2 = system: TGFBR2
TIE1 = system: TIE1
TIE2 = system: T1, TIE2
T1 construct: gene TEK

TLK1 = system: TLK1
TLK2 = system: TLK2
TNIK = system: TNIK
TNK1 = system: TNK1
TNK2 = system: TNK2
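Note: KINOMEscan kinase panel screen.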

SMILES	%Inh (TESK1) [%]	%Inh (TGFBR1) [%]	%Inh (TGFBR2) [%]	%Inh (TIE1) [%]	%Inh (TIE2) [%]	%Inh (TLK1) [%]	%Inh (TLK2) [%]	%Inh (TNIK) [%]	%Inh (TNK1) [%]	%Inh (TNK2) [%]
COc1cc(Nc2nccc(N3CCC(NC(=O)c4cc5ccccc5s4)C3)n2)cc(OC)c1OC (centres unmarked) [GSK1379760]	9	0	0	35	0	8	18	0	0	15
Nc1ncc(-c2cccnc2)c2scc(-c3ccc4c(c3)CCN4C(=O)Cc3ccccc3)c12 [GSK683281]	33	0	0	92.5	57	0	0	55	19	59
c1ccc(Oc2ccc(Nc3ccnc4cc(-c5ccc(CNCCN6CCOCC6)o5)ccc34)cc2)nc1 [GW567145]	3	0	0	0	0	0	0	30	27	37
COc1cccc(C(=O)Nc2cccc(Oc3ccc4nc(NC(=O)C5CC5)cn4n3)c2)c1	0	0	40	84	67	4	0	54	48	5
COc1ccc(CNC(=O)NC2CCN(c3ccnc(Nc4ccc(F)cc4)n3)CC2)cc1 [GSK1379788]	2	18	0	0	0	0	0	0	9	2
CN(C)Cc1ccc(-c2ccc3c(Nc4ccc(Oc5ccccn5)cc4)ccnc3c2)o1 [GW567148]	0	0	0	19	0	0	0	20	29	40
COc1cccc(-c2ccc3c(NC(=O)C4CC4)n[nH]c3n2)c1 [SB-710903]	36	27	0	0	0	3	0	82	0	9
CC(C)(C)c1ccc2nccc(Nc3cccc(O)c3)c2c1 [GW856795]	0	42	88	0	2	12	0	0	19	0
COc1cccc(NC(=O)NC2CCN(c3ccnc(Nc4cc(OC)c(OC)c(OC)c4)n3)C2)c1 (centres unmarked) [GSK1379763]	1	4	0	28	0	10	0	0	0	9
c1ccc(-c2cnc3nccnn23)cc1 [AH20685]	0	0	0	0	0	0	0	0	9	0
COC(=O)Nc1nc2ccc(Oc3ccc(NC(=O)Nc4cc(C(F)(F)F)ccc4F)cc3)cc2n1C.Cl [GW692089]	0	7	0	97	97.3	0	33	10	0	0
O=C(O)C(F)(F)F.O=C(O)C(F)(F)F.O=c1[nH]ccc2nc(N[C@@H]3CCCNC3)nc(Nc3ccc(S(=O)(=O)N4CCOCC4)cc3)c12 [GSK2177277]	0	32	0	66	0	94.3	98.2	99.5	73	26
O=C(Nc1ccccc1F)NC1CCN(c2ccnc(Nc3ccc(F)cc3)n2)CC1 [GSK1379800]	17	36	0	6	7	0	0	0	0	15
O=C(Nc1n[nH]c2nc(-c3ccc(O)cc3)ccc12)C1CC1 [SB-710363]	0	0	0	0	11	18	0	95.1	0	0
C[C@@H]1CC[C@@H](C(=O)Nc2ccccc2)CN1c1cc(-c2ccc3c(N)n[nH]c3c2)nc(N)n1 [GSK2286062]	29	0	0	0	22	0	4	0	0	0
CC(=O)Nc1nc2cnc(Nc3cc(NC(=O)c4cccc(C5(C#N)CC5)c4Cl)ccc3C)nc2s1	0	4	0	7	8	14	0	16	88	0

SMILES	%Inh (TESK1) [%]	%Inh (TGFBR1) [%]	%Inh (TGFBR2) [%]	%Inh (TIE1) [%]	%Inh (TIE2) [%]	%Inh (TLK1) [%]	%Inh (TLK2) [%]	%Inh (TNIK) [%]	%Inh (TNK1) [%]	%Inh (TNK2) [%]
COc1cc(Nc2ncc3c(C)nc(-c4cc5ccccc5[nH]4)n3n2)cc(OC)c1OC [GW869516]	1	14	0	46	32	0	0	47	49	17
COc1cccc(C2=C(Nc3ccc(Cl)c(C(=O)O)c3)C(=O)NC2=O)c1 [SB-390769]	20	0	6	25	17	5	0	0	0	17
CN(C)S(=O)(=O)c1cc(-c2ccc3nccc(-c4cccc(S(N)(=O)=O)c4)c3c2)cnc1N [GSK1669921]	0	0	0	26	0	0	0	13	42	9
COc1ccc(Nc2nccc(NCCNC(=O)c3cc4ccccc4s3)n2)cc1 [GSK1379896]	0	0	0	0	0	0	0	0	0	4
O=C(Nc1cccc(-c2nn3ncccc3c2-c2ccnc(Nc3ccccc3)n2)c1)c1c(F)cccc1F [GSK198271]	24	0	0	45	25	22	0	32	97.4	51
Cc1ccc(S(=O)(=O)Nc2ccc(Nc3nccc(Nc4cccc5[nH]ncc45)n3)cc2)cc1 [GSK581271]	13	20	91.2	9	0	0	0	0	0	27
Cc1ccc(C(=O)Nc2ccc(Nc3ccnc4cc(-c5nccs5)ccc34)cc2O)cc1.Cl [GW494702]	15	40	0	16	5	0	0	36	46	96.9
C[C@@H](Oc1cc(-n2cnc3cc(-c4ccnc(NCCS(C)(=O)=O)c4)ccc32)sc1C(N)=O)c1ccccc1Cl [GSK907232]	28	5	0	78	56	0	0	36	17	33
COc1ccc(Nc2nccc(N3CCC(NC(=O)Nc4cccc(OC)c4)C3)n2)cc1 (centres unmarked) [GSK1379742]	36	0	9	0	0	0	0	0	0	12
Cc1cccc(Nc2nc(N[C@H]3CCNC3)ncc2C(N)=O)c1.Cl [GSK2197149]	23	0	0	0	0	20	0	78	47	6
Fc1ccc(-c2ncn(C3CCNCC3)c2-c2ccnc(Oc3ccc(-c4ccccc4)cc3)n2)cc1 [SB-245391]	19	59	16	46	31	3	35	11	10	0
COc1cc2c(cc1OCCN1CCNCC1)ncc1c3ccc(C#N)cc3[nH]c21	2	20	0	1	5	25	0	76	4	0
Cc1ccc(C)c(NC(=O)NC2CCN(c3ccnc(Nc4ccc(F)cc4)n3)C2)c1 (centres unmarked) [GSK1379720]	28	12	0	0	0	0	0	0	0	21
CCn1c(-c2nonc2N)nc2c(C#CC(C)(C)O)ncc(OCCCCN)c21.O=C(O)C(F)(F)F.O=C(O)C(F)(F)F [GSK507274]	57	0	0	5	44	0	0	0	0	11
CSc1cccc2c(-c3ccncn3)c(-c3ccc(F)cc3)nn12 [GW514786]	31	28	24	6	0	0	0	0	8	6
Cc1cccc(NC(=O)Nc2ccc(Oc3ncnc4ccn(C)c34)cc2)c1	0	0	0	59	2	0	0	8	0	5
